Measurements from the supplement of paper PMC3545927.
The list shows a part of the results. The true hit rate is not given.

Target: furin, P09958
Test: furin cleavage Z-score vs untreated control; higher = more cleavage, active = 3.5 or more, inactive = 1 or less, 8 variable residues between constant flanks
Method: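 Multiplexed peptide-cDNA fusion cleavage assay. 8-mer variable peptides flanked by constant Cys-Ala (N-term) and Ala-Gly-Asn-Ala-Ser-Ala-Ser-Ala (C-term) and conjugated to a cDNA oligonucleotide were bead-immobilised via the N-terminus. They were treated with purified furin at a 1:10 enzyme:substrate ratio in 50 mM HEPES pH 7.5, 1 mM CaCl2, 100 mM NaCl for 7.5, 15 or 30 min. Released cDNA was counted by next-generation sequencing, and log counts versus no-furin controls were lowess-adjusted and converted to robust Z-scores.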

Chain of furin, P09958 (P09958 whole entry): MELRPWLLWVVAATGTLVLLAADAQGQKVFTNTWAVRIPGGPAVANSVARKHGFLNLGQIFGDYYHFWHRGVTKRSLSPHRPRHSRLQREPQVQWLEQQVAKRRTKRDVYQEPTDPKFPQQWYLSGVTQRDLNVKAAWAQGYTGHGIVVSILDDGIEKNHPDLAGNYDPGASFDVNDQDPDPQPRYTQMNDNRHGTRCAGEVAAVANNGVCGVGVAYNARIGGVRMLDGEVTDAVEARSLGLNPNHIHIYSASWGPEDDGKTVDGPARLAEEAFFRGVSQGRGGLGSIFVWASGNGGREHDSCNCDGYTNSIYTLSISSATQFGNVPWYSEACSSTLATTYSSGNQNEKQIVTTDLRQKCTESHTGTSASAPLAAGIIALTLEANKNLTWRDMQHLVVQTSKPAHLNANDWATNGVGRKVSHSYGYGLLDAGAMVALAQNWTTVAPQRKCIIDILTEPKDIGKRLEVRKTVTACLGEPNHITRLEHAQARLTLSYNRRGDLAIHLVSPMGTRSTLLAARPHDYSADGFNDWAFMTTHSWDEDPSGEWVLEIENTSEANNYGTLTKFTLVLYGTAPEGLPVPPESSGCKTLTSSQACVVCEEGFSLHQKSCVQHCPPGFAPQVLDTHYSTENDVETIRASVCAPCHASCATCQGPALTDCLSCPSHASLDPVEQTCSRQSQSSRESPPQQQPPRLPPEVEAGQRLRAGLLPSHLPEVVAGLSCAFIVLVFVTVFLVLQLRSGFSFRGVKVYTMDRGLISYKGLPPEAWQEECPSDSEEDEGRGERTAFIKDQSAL

Sequence | furin cleavage Z-score (7.5 min) | furin cleavage Z-score (15 min) | furin cleavage Z-score (30 min)
CAEDTTPCSGAGNASASA [HC1971] | 0.299 (inactive) | -1.06 (inactive) | -0.5 (inactive)
CAADGGCSGGAGNASASA [HC811] | -1.33 (inactive) | -0.697 (inactive) | -0.396 (inactive)
CAERVTSTWVAGNASASA [HC2173] | -0.173 (inactive) | -0.632 (inactive) | -2.09 (inactive)
CARPPRSIVTAGNASASA [FS-2439] | 2.64 | 4.75 (active) | 6.76 (active)
CAAAPGAATAAGNASASA [HC1071] | -1.75 (inactive) | 0.135 (inactive) | -1.91 (inactive)
CARPKKRAETAGNASASA [FS-1760] | -0.848 (inactive) | 2.01 | 0.187 (inactive)
CARPVRGIHTAGNASASA [FS-3030] | 1.52 | 0.149 (inactive) | 3.15
CARPRRLSTAAGNASASA [FS-3022] | -0.374 (inactive) | 0.291 (inactive) | 1.13
CACPNSSIVYAGNASASA [HC264] | 0.0997 (inactive) | 0.251 (inactive) | -0.406 (inactive)
CARPPRSPDHAGNASASA [FS-2740] | 4.56 (active) | 5.51 (active) | 4.52 (active)
CARTGRSREVAGNASASA [FS-3105] | 0.737 (inactive) | -1.37 (inactive) | 1.18
CARPQRLIDHAGNASASA [FS-3020] | -0.401 (inactive) | -0.141 (inactive) | -0.235 (inactive)
CARTGRSIVYAGNASASA [FS-2465] | 2.57 | 5.05 (active) | 6.39 (active)
CARPPRSATAAGNASASA [FS-2058] | 1.66 | 4.98 (active) | 3.61 (active)
CASGTFPINAAGNASASA [HC1189] | -0.56 (inactive) | -1.29 (inactive) | -0.783 (inactive)
CAGGCSGGAYAGNASASA [HC812] | 0.0451 (inactive) | -0.928 (inactive) | -1.91 (inactive)
CAFLVQAWKSAGNASASA [HC1472] | -0.545 (inactive) | -1.14 (inactive) | 0.129 (inactive)
CAPPGDPPQPAGNASASA [HC1545] | 0.491 (inactive) | -1.28 (inactive) | -0.552 (inactive)
CAVQWMNRLIAGNASASA [HC1117] | -0.371 (inactive) | -0.656 (inactive) | -0.702 (inactive)
CATYSRCGSGAGNASASA [HC457] | -0.645 (inactive) | -0.493 (inactive) | 0.00889 (inactive)
CAAILHTPGCAGNASASA [HC270] | 0.368 (inactive) | 1.18 | -0.0199 (inactive)
CARPPRSTCQAGNASASA [FS-2580] | 2.35 | 3.89 (active) | 3.84 (active)

Sequence | furin cleavage Z-score (7.5 min) | furin cleavage Z-score (15 min) | furin cleavage Z-score (30 min)
CARPPREEGKAGNASASA [FS-2438] | -0.719 (inactive) | -0.617 (inactive) | -0.558 (inactive)
CARLLRDADDAGNASASA [FS-2278] | -0.832 (inactive) | -0.574 (inactive) | -0.464 (inactive)
CARGPRSYPHAGNASASA [FS-2935] | -0.268 (inactive) | 1.01 | 0.916 (inactive)
CARLRRLLWIAGNASASA [FS-2044] | -1.02 (inactive) | -0.859 (inactive) | 0.923 (inactive)
CARPPRGFQPAGNASASA [FS-3019] | -1.18 (inactive) | -0.836 (inactive) | -0.248 (inactive)
CARGPRSATHAGNASASA [FS-1894] | 3.56 (active) | 2.79 | 2.67
CARGPRSSSAAGNASASA [FS-1712] | -0.135 (inactive) | -0.114 (inactive) | -1.14 (inactive)
CARLLRSLTHAGNASASA [FS-2993] | 1.05 | 3.14 | 4.05 (active)
CAIKGGRHLIAGNASASA [HC853] | -0.712 (inactive) | -0.368 (inactive) | 0.443 (inactive)
CADGEVVTSTAGNASASA [HC2296] | 0.392 (inactive) | 0.826 (inactive) | -0.278 (inactive)
CAVRLRAYMNAGNASASA [HC929] | 0.615 (inactive) | -1.18 (inactive) | 1.3
CAYKVLVLNPAGNASASA [HC785] | 1.85 | -0.276 (inactive) | -1.39 (inactive)
CARSKRRWAPAGNASASA [FS-2307] | 0.891 (inactive) | 0.79 (inactive) | 2.12
CARSKRDEKLAGNASASA [FS-2810] | 3.32 | 5.67 (active) | 5.15 (active)
CARSKRDSTYAGNASASA [FS-3169] | 6.51 (active) | 7.64 (active) | 7.09 (active)
CARSGRDSGYAGNASASA [FS-2303] | -0.464 (inactive) | -0.846 (inactive) | -1.58 (inactive)
CARSKRDPDLAGNASASA [FS-2087] | -0.408 (inactive) | 0.763 (inactive) | 0.503 (inactive)
CARSKRDYTPAGNASASA [FS-1928] | 6.07 (active) | 5.96 (active) | 6.83 (active)
CARSKKPKGLAGNASASA [FS-3082] | 0.217 (inactive) | -0.722 (inactive) | -1.55 (inactive)
CARSKRPSTDAGNASASA [FS-2606] | -0.273 (inactive) | 0.303 (inactive) | 0.307 (inactive)
CARSKRYVHLAGNASASA [FS-2381] | 2.83 | 5.52 (active) | 7.4 (active)
